These results are taken from PubChem BioAssay (EPA / NIEHS).

The structures appear in SMILES notation. Records with an inconclusive call do not appear. Active and inactive are the calls of the source. Rule for the calls: active = hit-call score of the fitted dose curve at least 0.9, where 1 is the maximum; inconclusive = response in the unintended direction; inactive = score below 0.9.

Chain of PGR (gene 5241) (P06401 whole entry, looked up): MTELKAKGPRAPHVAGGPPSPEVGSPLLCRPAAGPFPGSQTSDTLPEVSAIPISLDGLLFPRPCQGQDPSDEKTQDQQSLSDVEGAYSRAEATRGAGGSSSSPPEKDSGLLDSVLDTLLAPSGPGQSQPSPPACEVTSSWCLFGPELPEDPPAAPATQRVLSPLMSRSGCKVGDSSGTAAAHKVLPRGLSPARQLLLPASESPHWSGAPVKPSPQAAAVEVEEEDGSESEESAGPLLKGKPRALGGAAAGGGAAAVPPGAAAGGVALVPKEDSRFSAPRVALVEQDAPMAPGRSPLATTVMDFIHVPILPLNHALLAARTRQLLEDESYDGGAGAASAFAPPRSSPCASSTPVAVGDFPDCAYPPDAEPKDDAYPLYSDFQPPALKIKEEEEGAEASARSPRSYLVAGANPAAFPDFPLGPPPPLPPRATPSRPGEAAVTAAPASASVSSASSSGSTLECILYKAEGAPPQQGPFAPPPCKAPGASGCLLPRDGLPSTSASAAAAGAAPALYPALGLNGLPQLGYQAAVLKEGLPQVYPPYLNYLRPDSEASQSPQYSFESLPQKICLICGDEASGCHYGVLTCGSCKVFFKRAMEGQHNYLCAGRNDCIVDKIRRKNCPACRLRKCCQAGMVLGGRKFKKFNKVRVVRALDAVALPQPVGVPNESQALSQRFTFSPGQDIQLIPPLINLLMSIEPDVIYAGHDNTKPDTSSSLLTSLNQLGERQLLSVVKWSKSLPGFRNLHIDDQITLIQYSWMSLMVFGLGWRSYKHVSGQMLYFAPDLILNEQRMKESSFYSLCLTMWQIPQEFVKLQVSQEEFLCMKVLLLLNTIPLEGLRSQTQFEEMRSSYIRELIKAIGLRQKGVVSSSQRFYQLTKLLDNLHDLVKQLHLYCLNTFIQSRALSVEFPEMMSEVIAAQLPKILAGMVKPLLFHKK

This assay addresses PGR (gene 5241) (UniProt P06401). Description: TOX21_PR_LUC_Followup_Antagonist: Tox21 HEK293 Progesterone Receptor (PR) Antagonism Luciferase Follow-Up Assay (AID 2283938).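 Note: curve fitted upward as signal gain over DMSO baseline despite antagonist label.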 An excerpt:
TOX21_PR_LUC_Followup is a secondary assay for specificity for the TOX21_PR_BLA_Agonist assay. To differentiate true PR agonists from cytotoxic substances, this follow up assay is multiplexed with a cell viability assay.TOX21_PR_LUC_Followup_Antagonist is one of one assay component(s) measured or calculated from the TOX21_PR_LUC_Followup assay. It is designed to make measurements of luciferase induction, a form of inducible reporter, as detected with bioluminescence signals by CellTiter-Glo Luciferase-coupled ATP quantitation technologyData from the assay component TOX21_PR_LUC_Followup_Antagonist was analyzed into 1 assay endpoint. This assay endpoint, TOX21_PR_LUC_Followup_Antagonist, was analyzed in the positive analysis fitting direction relative to DMSO as the negative control and baseline of activity. Using a type of inducible reporter, gain-of-signal activity can be used to understand changes in the reporter gene as they relate to the gene NR3C3. Furthermore, this assay endpoint can be referred to as a primary readout, because the performed assay has only produced 1 assay endpoint. To generalize the intended target to other relatable targets, this assay endpoint is annotated to the nuclear receptor target family, where the subfamily is steroidal.
Quality Control Precautions: Maintain cells below 85-90% confluence in culture medium. For assay purpose, the cells should be cultured in assay medium with 10% charcoal stripped FBS for 5 days with alternate day medium changed to fresh medium. Especially while in assay culture, the cells should not reach more than 85% confluence as they would become harder to detach if they reach over confluence.Assay Protocol: HEK293-PR-A-luc cells were dispensed at 3,000 cells/5 uL/well of culture medium into white wall/solid-bottom 1536-well plates using a Multidrop Combi (ThermoFisher Scientific, Waltham, MA) dispenser. After the assay plates were incubated at 37C and […] for 5 h, 23 nL of compounds dissolved in DMSO, positive controls or DMSO only was transferred to the assay plate by a Pintool station (Kalypsys, San Diego, CA). The plates were incubated at 37C and […] for 16 h. Then 4 uL of ONE-Glo reagent (Promega, Madison, WI) was added to each plate using a BioRAPTR Flying Reagent Dispenser (FRD) workstation (Beckman Coulter, Indianapolis, IN, USA) and luminescence was quantified on a ViewLux (PerkinElmer, Shelton, CT) plate reader after 30 min incubation at room temperature.
As to `CC(COc1ccccc1)N(CCCl)Cc1ccccc1` (configuration not stated), the compound was called inactive. For `Oc1ccc2c(c1)Cc1ccccc1-2`, the AC50 was 38.1 µM (active). Regarding `C#C[C@]1(O)CC[C@H]2[C@@H]3CCc4cc(OC5CCCC5)ccc4[C@H]3CC[C@@]21C`, the AC50 is 16.2 µM (active). On to `C[C@]12CCC(=O)C=C1C=C[C@@H]1[C@@H]2CC[C@@]2(C)[C@H]1CC[C@@]21CCC(=O)O1`, for which the outcome was inactive. For the compound `COC(=O)C1=C(C)NC(C)=C(C(=O)OCC(C)=O)C1c1ccccc1[N+](=O)[O-]` (configuration not stated), the AC50 is 21.5 µM (active). Turning to `C[C@@H]1C[C@H]2[C@@H]3C[C@H](F)C4=CC(=O)C(Cl)=C[C@]4(C)[C@@]3(F)[C@@H](O)C[C@]2(C)[C@@]1(O)C(=O)CO`, the call was inactive. For `COCCOC(=O)C1=C(C)NC(C)=C(C(=O)OC(C)C)C1c1cccc([N+](=O)[O-])c1` (configuration not stated), the half-maximal activity concentration (AC50) is 26.4 µM (active). The same measure, in the same setting: the same measure for `CCOC(=O)C1=C(C)NC(C)=C(C(=O)OC)C1c1cccc([N+](=O)[O-])c1` (configuration not stated): 11.2 µM (active). Consider `C[C@]12CCC(=O)C=C1CC[C@@H]1[C@@H]2CC[C@@]2(C)[C@H]1CC[C@]2(O)C(=O)CO`, for which the outcome was inactive.

Consider `Oc1ccc(N=Nc2ccccc2)cc1`, for which the compound was called inactive. Take `O=S(=O)(Oc1ccc(Cl)cc1)c1ccccc1`: the compound was called inactive.

Consider `CCCCN1CCCC1C(=O)Nc1c(C)cc(C)cc1C` (configuration not stated), for which the call was inactive. With `CC(C)C[C@H](NC(=O)[C@H](Cc1ccccc1)NC(=O)c1cnccn1)B(O)O`, the concentration at half-maximal activity (AC50) is 0.0717 µM (active).

Regarding `N#C/C(=C1/SC[C@@H](c2ccc(Cl)cc2Cl)S1)n1ccnc1`, the outcome was inactive. Turning to `CC(O)(c1ccc(Cl)cc1)c1ccc(Cl)cc1`, the AC50 was 61.6 µM (active). As for `O=C1Nc2ccc(Cl)cc2[C@@](C#CC2CC2)(C(F)(F)F)O1`, the result was inactive. Consider `CC(=O)Oc1ccc2c(c1)CC[C@@H]1[C@@H]2CC[C@]2(C)[C@@H](O)CC[C@@H]12`, for which the concentration at half-maximal activity (AC50) is 0.449 µM (active). The same measure, in the same setting: the result for `O=[N+]([O-])c1ccc2c(c1)Cc1ccccc1-2` reads 31 µM (active). `CC(=O)OCC(=O)[C@@]1(OC(C)=O)[C@@H](C)C[C@H]2[C@@H]3C[C@H](F)C4=CC(=O)C=C[C@]4(C)[C@@]3(F)[C@@H](O)C[C@@]21C`: the result was inactive. As for `CC1(C)CCC(C)(C)c2cc(NC(=O)c3ccc(C(=O)O)cc3)ccc21`, the result was inactive.

Take `CN(C1CCCCC1)S(=O)(=O)c1ccccc1N`: the AC50 is 24.2 µM (active). Consider `Nc1ccccc1S(=O)(=O)c1ccccc1`, for which the call was inactive. Take `C=C1C(CCl)(CCl)C2(Cl)C(Cl)C(Cl)C1(Cl)C2(Cl)Cl` (configuration not stated): the result was inactive. As to `NC(=O)n1c(O)c(C(=O)c2cccs2)c2cc(Cl)ccc21`, the AC50 is 17.3 µM (active).

For the compound `CCn1c2ccccc2c2cc([N+](=O)[O-])ccc21`, the AC50 is 8.06 µM (active).

For the compound `COC(=O)C(c1ccccc1Cl)N1CCc2sccc2C1` (configuration not stated), the AC50 was 23 µM (active). Same read-out and setting: the result for `COCCOC(=O)C1=C(C)NC(C)=C(C(=O)OC/C=C/c2ccccc2)C1c1cccc([N+](=O)[O-])c1` (configuration not stated) reads 7.18 µM (active). `CC(=O)OCC(=O)[C@@]1(O)CC[C@H]2[C@@H]3CCC4=CC(=O)C=C[C@]4(C)[C@H]3[C@@H](O)C[C@@]21C`: the compound was called inactive. As for `COC(=O)C1=C(C)NC(C)=C(C(=O)OCCN2CCN(C(c3ccccc3)c3ccccc3)CC2)C1c1cccc([N+](=O)[O-])c1` (configuration not stated), the AC50 is 23 µM (active). On to `c1cc[c]([Bi]([c]2ccccc2)[c]2ccccc2)cc1`, for which the result was inactive.

Take `CC(C)C[C@H](NC(=O)[C@H](CCc1ccccc1)NC(=O)CN1CCOCC1)C(=O)N[C@@H](Cc1ccccc1)C(=O)N[C@@H](CC(C)C)C(=O)[C@@]1(C)CO1`: the AC50 is 8.16 µM (active). For the compound `c1ccc2c(c1)CCc1ccccc1N2`, the outcome was inactive. For `Cc1ccc(/C=N/n2c(-c3ccccc3)csc2=S)cc1`, the compound was classed as inactive. For `Cc1cc(C)c(C=C2C(=O)Nc3ccccc32)[nH]1`, the compound was classed as inactive. Same read-out and setting: the same measure for `O=C(Nc1ccc(Cl)c(Cl)c1)C1CC1`: “inactive”. On to `COC(=O)C1=C(C)NC(COC(N)=O)=C(C(=O)OC(C)C)C1c1cccc(Cl)c1Cl` (configuration not stated), for which the half-maximal activity concentration (AC50) was 7.88 µM (active). Consider `C[C@H]1C[C@H]2[C@@H]3CCC4=CC(=O)C=C[C@]4(C)[C@@]3(Cl)[C@@H](O)C[C@]2(C)[C@@]1(O)C(=O)CO`, for which the result was inactive.
